High-throughput results as filed in PubChem BioAssay.
Vaccinia stage: blocks a specific stage of Vaccinia orthopoxvirus infection; activity change (mCherry), % (test concentration not listed); AID 1053133; 89,000 compounds, 0.01% hits; Vaccinia-infected cells, mCherry/Venus stage reporter fluorescence; stronger effect = lower value; in the data active = activity change below about -37%, passing the limit was not always enough; tested in A549 cells
An asterisk follows results filed as active. Many of the other results were omitted from the sample, so hits are more common in it than they were.

SMILES | Vaccinia stage
C[C@@H]1CN([C@@H](C)CO)S(=O)(=O)c2ccc(C#Cc3ccncc3)cc2O[C@H]1CN(C)S(=O)(=O)c1ccc(F)cc1 | -28.8
CN(C)C(=O)c1ccc(-c2ccc3c(c2)[C@H]2[C@H](CCN2Cc2ccc4c(c2)OCO4)[C@H](CO)N3)cc1 | -26.7
COCC#Cc1cnc2c(c1)C(=O)N([C@H](C)CO)C[C@@H](C)[C@@H](CN(C)C(=O)CN1CCOCC1)O2 | 8.1
CO[C@@H]1CN(C)C(=O)c2ccc(NC(=O)c3ccc(F)cc3)cc2OC[C@H](C)N(C(=O)c2ccc(F)cc2)C[C@H]1C | -2.9
CCNC(=O)C[C@@H]1CC[C@H]2[C@H](COc3ccc(NC(=O)Nc4ccc(C)cc4)cc3C(=O)N2C)O1 | 9.3
COc1ccccc1CN1CC[C@H]2[C@H](CO)Nc3ccc(-c4ccc(C(=O)N(C)C)cc4)cc3[C@H]21 | -39.6*
O=C(CC1CC1)N1[C@H](CO)[C@@H]2c3ccccc3N(S(=O)(=O)c3ccccc3)C[C@@H]21 | 8.4
CN(C)C(=O)c1ccc(-c2ccc3c(c2)[C@H]2[C@H](CCN2C(=O)c2ccccc2)[C@H](CO)N3)cc1 | -8.6
CC(C)C#Cc1ccc2c(c1)O[C@H](CN(C)C(=O)C1CC1)[C@@H](C)CN([C@H](C)CO)S2(=O)=O | -3.7
C[C@H]1CN([C@@H](C)CO)C(=O)Cc2cc(NC(=O)Nc3cccc4ccccc34)ccc2O[C@@H]1CN(C)C(=O)Nc1ccc(F)cc1 | 9.1
CO[C@@H]1CN(C)C(=O)c2ccc(NC(=O)c3ccc(F)cc3)cc2OC[C@@H](C)N(C(=O)c2ccc(F)cc2)C[C@@H]1C | -5.2
O=C(C[C@H]1C[C@@H]2c3cc(NC(=O)C4CCOCC4)ccc3O[C@@H]2[C@H](CO)O1)NCc1ccc(Cl)cc1 | 8.7
CN(C)CC(=O)Nc1ccc2c(c1)[C@@H]1C[C@@H](CC(=O)NCc3ccncc3)O[C@@H](CO)[C@@H]1O2 | -3.3
CN(C)C(=O)c1ccc(-c2ccc3c(c2)[C@H]2[C@H](CCN2Cc2ccc4c(c2)OCO4)[C@@H](CO)N3)cc1 | -22.5
CN(C)C(=O)c1ccc(-c2ccc3c(c2)[C@@H]2[C@@H](CCN2Cc2ccc4c(c2)OCO4)[C@H](CO)N3)cc1 | -28.9
C[C@@H]1CN([C@H](C)CO)C(=O)c2cccc(NC(=O)C3CC3)c2O[C@H]1CN(C)S(=O)(=O)c1ccccc1 | 7.4
C[C@H](CO)N1C[C@H](C)[C@H](CN(C)CC2CC2)Oc2cc(C#Cc3ccncc3)ccc2S1(=O)=O | -10.8
O=C(C[C@H]1C=C[C@@H](NC(=O)Nc2cccc(F)c2)[C@@H](CO)O1)NCC1CC1 | 12.2
O=C(NCC[C@H]1CC[C@@H](NC(=O)C2CCC2)[C@@H](CO)O1)c1cnccn1 | 2.6
Cn1cnc(S(=O)(=O)N2CCCCN3[C@@H](CO)[C@H](c4ccc(C#CC5CC5)cc4)[C@@H]3C2)c1 | 13.3
C[C@@H]1CN([C@@H](C)CO)C(=O)c2cc(NC(=O)CCN3CCOCC3)ccc2O[C@H]1CN(C)C(=O)Nc1cccc2ccccc12 | 12.1
CO[C@H]1CN(C)C(=O)c2ccc(NC(=O)c3ccc(F)cc3)cc2OC[C@H](C)N(C(=O)c2ccc(F)cc2)C[C@@H]1C | -87.3*
CN(C)C(=O)c1ccc(-c2ccc([C@@H]3[C@H]4CN(C(=O)C5CCC5)CCCCN4[C@H]3CO)cc2)cc1 | 4.3
COc1ccccc1CN1CC[C@@H]2[C@@H](CO)Nc3ccc(-c4ccc(C(=O)N(C)C)cc4)cc3[C@@H]21 | -39.2*
C[C@H](CO)N1C[C@H](C)[C@H](CN(C)S(=O)(=O)c2ccc(F)cc2)Oc2cc(C#Cc3ccncc3)ccc2S1(=O)=O | -19.9
COc1cccc(S(=O)(=O)N[C@H]2CC[C@H](CC(=O)NC3CCC3)O[C@@H]2CO)c1 | 2.0
CCCNC(=O)N1C[C@H](C)[C@@H](OC)CN(C)C(=O)c2cc(NC(=O)CC)ccc2OC[C@@H]1C | 19.2
CO[C@H]1CN(C)C(=O)c2cc(NC(C)=O)ccc2OC[C@H](C)N(Cc2ccccn2)C[C@H]1C | -5.1
O=C(C[C@@H]1CC[C@H]2[C@@H](COC[C@H](O)CN2S(=O)(=O)c2ccc(Cl)cc2)O1)NCCN1CCCCC1 | 2.9
